# Records with an inconclusive call do not appear. Where a call stands in place of a potency, no number is given. A number with no mark means an inactive call. Activity calls are given as the source filed them. Calls come from the whole dose curve; as a rule, active = well fitted inhibition curve with a large enough effect; inconclusive = small, poorly fitted or top-dose-only effect; inactive = flat fitted curve, though single readings scatter.
# What was measured:
# [1] = P-glycoprotein substrates identified in KB-8-5-11 adenocarcinoma cell line, qHTS therapeutic library screen (AID 1346987); note: series mostly up to about 44 µM
# Summary of the method: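 Steps: plate 500 KB-8-5-11 cells/well in DMEM + 10% FCS (colchicine removed); pin compounds in dose-response; incubate 72 h, 37 degree C, 5% CO2; add CellTiter-Glo, 5 min; read luminescence.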
# [2] = molecular target: Glutathione peroxidase 1 (Homo sapiens) (UniProt P07203); experiment: Primary qHTS Assay for Inhibitors of Recombinant Selenoprotein Glutathione Peroxidase 1 (GPX1) (AID 1845191)
# Summary of the method: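 10 nM GPX1 + cpd, 30 min RT; start w/ 1 mM GSH, 0.5 mM cumene hydroperoxide, 0.5 mM NADPH, 100 nM GR, 0.01% BSA; buffer 50 mM Tris-HCl pH 7.5, 2 mM EDTA, 150 mM NaCl; Fl 340/450, 0 & 15 min.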
# Note: nearly all actives have a fitted effect of over 65% in size.
# Chain of Glutathione peroxidase 1 (Homo sapiens) (P07203 whole entry, looked up): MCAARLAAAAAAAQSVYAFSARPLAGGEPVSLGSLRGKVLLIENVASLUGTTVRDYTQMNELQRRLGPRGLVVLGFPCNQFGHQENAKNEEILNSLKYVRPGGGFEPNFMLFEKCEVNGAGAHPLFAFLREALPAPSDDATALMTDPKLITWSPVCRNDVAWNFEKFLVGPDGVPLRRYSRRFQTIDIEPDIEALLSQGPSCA
smiles,measurement,setting,value
N#Cc1cccc(CN2CCC(N(Cc3cccnc3)C(=O)Nc3ccccc3-c3ccccc3)CC2)c1,Potency,[1],inactive
same,Potency,[2],inactive

# — PubChem BioAssay (NCATS)
